This is a sample that favours compounds with a hit; in the whole collection about 3% have one here.
CF NFkB block – inhibitors of cystic fibrosis induced NF-kB | 360,000 compounds, 0.86% hits | KKLEB NF-kB-GFP reporter, PAF-induced, GFP fluorescence overnight | inhibition, % at 5 µM | AID 588850;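 active = at least 50% inhibition at 5 µM, scaled per plate between neutral and stimulator controls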;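 note: PAF is a Pseudomonas aeruginosa culture filtrate used as stimulus; plate controls were PAF-stimulated DMSO wells for no effect and unstimulated DMSO wells for full effect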
Peg3 prom inh – reduces Peg3 promoter-driven luciferase expression in HeLa | AID 588405 | 360,000 compounds, 1.7% hits | HeLa PEG-Prom luciferase reporter, luminescence, overnight | inhibition, % at 20 µM;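 active = inhibition of at least 50% at 20 µM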
HIF-2a block – blocks HIF-2a reporter activity; 786-0 RCC cells HIF-2a reporter, luciferase luminescence, overnight; AID 624352; inhibition, % at 18.8 µM; 360,000 compounds, 0.72% hits;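 active = inhibition of the luminescence signal of 40% or more relative to plate controls, in a single-dose primary screen at 18.75 µM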
MITF TRPM1 inh – MITF TRPM1 promoter inhibition in SK-MEL-5 cells. SK-MEL-5 TRPM1 promoter luciferase, 24 h. inhibition, % at 12.5 µM. 330,000 compounds, 0.83% hits;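 active = mean inhibition across replicates of 60% or more, whatever share of single replicates reaches that level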
ABHD5-PLIN5 inh – ABHD5-PLIN5 protein interaction inhibition | Split G. princeps luciferase complementation, luminescence, 4 h | Q00G26+Q8WTS1 | AID 602281 | 360,000 compounds, 0.78% hits | inhibition, % at 4 µM;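 active = inhibition above the mean inhibition across every tested compound plus 3 SD, cut at about 22% in these data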;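 note: 0% = DMSO only wells and the 100% control is not disclosed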
KKLEB cytotox – reduces viability of KKLEB cystic fibrosis airway cells | 360,000 compounds, 0.36% hits | activity change (cytotoxicity), % at 5 µM | AID 602141 | KKLEB CF airway cells viability, ATPlite luminescence, overnight; hits give low values; cells stimulated with P. aeruginosa culture filtrate;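 active = corrected activity change at or below -50% at 5 µM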
ABHD5 PLIN5 conf – confirmation of human ABHD5-PLIN5 interaction inhibitors; 2,200 compounds, 67% hits; inhibition, % at 4 µM; shares compounds with ABHD5-PLIN5 inh; biochemical ABHD5-PLIN5 interaction, luminescence; in the data active = inhibition above about 23%;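 note: 0% = DMSO vehicle wells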
HNF4 counter – counter-screen for ABHD5-PLIN5 inhibitors: HNF4 split-luciferase; shares compounds with ABHD5-PLIN5 inh; HNF4 dimerization, luminescence, biochemical; inhibition, % at 4 µM; 2,200 compounds, 77% hits; AID 651674;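 active = mean inhibition across replicate wells exceeding the computed hit threshold, cut at about 13% in these data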;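 note: light from luciferase halves that rejoin when HNF4 fusion proteins dimerize; 0% = DMSO only wells and the 100% control is not given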
Target sequence (P41235 whole entry, looked up, the tested form may be a part): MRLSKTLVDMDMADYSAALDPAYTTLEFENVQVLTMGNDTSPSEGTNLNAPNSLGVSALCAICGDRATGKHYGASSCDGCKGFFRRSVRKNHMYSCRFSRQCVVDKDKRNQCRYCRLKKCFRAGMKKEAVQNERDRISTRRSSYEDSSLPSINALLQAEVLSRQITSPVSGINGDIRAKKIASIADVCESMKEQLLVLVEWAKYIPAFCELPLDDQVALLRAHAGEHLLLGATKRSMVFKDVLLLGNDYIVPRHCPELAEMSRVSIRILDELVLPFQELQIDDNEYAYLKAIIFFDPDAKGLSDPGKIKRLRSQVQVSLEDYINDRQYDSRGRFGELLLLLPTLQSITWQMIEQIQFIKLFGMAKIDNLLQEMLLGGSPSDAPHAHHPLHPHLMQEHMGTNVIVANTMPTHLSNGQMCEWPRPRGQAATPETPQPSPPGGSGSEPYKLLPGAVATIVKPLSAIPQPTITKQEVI
Numbers without * were called inactive; · = no result given; ! = not active in a repeat.

SMILES	CF NFkB block	Peg3 prom inh	HIF-2a block	MITF TRPM1 inh	ABHD5-PLIN5 inh	KKLEB cytotox	ABHD5 PLIN5 conf	HNF4 counter
O=C1Nc2ccccc2/C1=C/c1ccccc1Cl	11	13	-26	-4	27*	-1	40*	26*
Cc1cc(C)cc(C(=O)Nc2ccc(NC(=O)Cc3ccccc3)cc2)c1	-15	12	6	12	2	12	·	·
CC(=O)C(C(C)=O)C1(O)C(=O)c2ccccc2C1=O	-8	0	15	2	41*	-8	4	11
Oc1ccc(Cl)cc1CNCc1ccc(Cl)cc1	22	-65	-37	-8	2	-10	·	·
O=C(/C=C/c1cccc2ccccc12)c1ccncc1	2	10	9	5	65*	4	96*	96*
Cc1cc(C)c2sc(N(CCCN(C)C)C(=O)CN3C(=O)c4ccccc4C3=O)nc2c1	15	8	15	31	24*	-6	14	4
COc1ccc(C(=O)Nc2nc3cc4c(cc3s2)OCCO4)c(OC)c1	4	-58	-147	-5	8	-14	·	·
N#CNC(=Nc1ccccc1)SCc1ccc(C(=O)O)cc1	7	-4	1	3	-1	2	·	·
O=C(N1CCN(c2ccccn2)CC1)C(Cl)(Cl)Cl	-18	-67	-59	-15	-1	10	·	·
CC(NC(=O)c1cccc(S(=O)(=O)N(C)c2ccccc2)c1)c1cccnc1 (stereo not given)	-29	11	8	·	-4	8	·	·
COc1ccc(NC(=O)/C=C/c2ccc(C)o2)cc1S(=O)(=O)N1CCOCC1	2	6	6	10	23*	7	16	17*
CC(C)C(=O)NC(c1ccc(Cl)cc1Cl)c1ccc2cccnc2c1O (stereo not given)	-60	28	-116	27	29*	3	15	5
COc1ccc(CNC(=O)c2cc3c(=O)n4ccccc4nc3n(Cc3cccnc3)c2=N)cc1	-12	11	-11	2	15	-2	·	·
CCN(CC)C(=O)c1cn(CCC#N)nc1-c1ccc2ccccc2c1	3	28	15	2	-4	5	·	·
Cc1cccc(OCCOC(=O)c2c(-c3ccccc3)noc2C)c1	25	19	-20	12	-3	-10	·	·
CC(=O)N(c1ccc2oc(=O)sc2c1)S(=O)(=O)c1cccc2cccnc12	-4	-10	5	-2	25*	24	-39	-8
CC(C)Cn1c(N)c(C(=O)COC(=O)c2cc(F)cc(F)c2)c(=O)n(C)c1=O	-49	5	23	-7	0	16	·	·
CCOC(=O)c1ccc(NC(=O)c2nc(S(=O)(=O)Cc3ccccc3)ncc2Cl)cc1	95*	110*	89*	78*	49*	-66*	92*	92*
CCOC(=O)C1=CN(Cc2cccc(Br)c2)S(=O)(=O)N(CC)C1C (stereo not given)	15	14	2	2	-3	5	·	·
Cc1ccc(-n2cc(CNCCn3nc(C)cc3C)c(-c3ccc(F)cc3)n2)cc1	11	-24	-19	-13	0	-24	·	·
COC(=O)c1ccc(NC(=O)c2ccc(NC(=O)c3ccco3)cc2)cc1	-4	-6	2	-4	6	-4	·	·
C[C@H](CO)N1C[C@H](C)[C@@H](CN(C)Cc2ccc(Oc3ccccc3)cc2)Oc2c(NC(=O)C3CC3)cccc2C1=O	12	39	-32	3	28*	-16	9	4
COc1cc(CNc2ncnc3c2ncn3[C@H]2CN(Cc3cccc(C(F)(F)F)c3)C[C@@H](CO)O2)cc(OC)c1OC	-9	11	-5	·	3	6	·	·
Cc1cc(C)c(C)c(S(=O)(=O)N2CCN(c3ccc(O)cc3)CC2)c1C	8	21	15	-1	-6	6	·	·
CCC1Oc2ccccc2N(CC(=O)NCC2CCCO2)C1=O (stereo not given)	4	7	6	-9	-2	-1	·	·
SMILES	CF NFkB block	Peg3 prom inh	HIF-2a block	MITF TRPM1 inh	ABHD5-PLIN5 inh	KKLEB cytotox	ABHD5 PLIN5 conf	HNF4 counter
CC(=O)N=c1c(C#N)cc2c(=O)n3cccc(C)c3nc2n1Cc1ccco1	-5	-10	-5	·	49*	-18	13	14*
Brc1ccc2nc(-c3ccco3)c(Cc3ccccc3)n2c1	14	-90	-65	·	59*	-1	63*	95*
Cc1ccc(-c2nnn3c2nc(Cl)c2ccccc23)cc1	12	-10	-94	15	-1	0	·	·
Cc1ccccc1NC(=O)CSc1nnc(-c2ccco2)c(-c2ccco2)n1	-3	6	-7	-8	19	3	·	·
CC(C)COc1ccc(-c2nnc(-c3ccncc3)o2)cc1	-21	-262	-205	-52	6	7	·	·
O=C(O)/C=C/C(=O)c1c(-c2ccccc2)[nH]c2ccccc12	9	15	21	3	62*	3	96*	94*
Cc1c(C(=O)N(Cc2ccco2)Cc2cccs2)oc2ccccc12	5	0	-32	18	28*	-19	20	15*
O=C(Cn1nnc(-c2ccc(F)cc2)n1)N1CCCCC1	24	-17	-15	-3	-4	2	·	·
O=C(CCNC(=O)c1ccc([N+](=O)[O-])cc1)Nc1ccccc1N1CCCCC1	2	9	11	-4	-4	-1	·	·
O=C(O)c1ccccc1NS(=O)(=O)c1cccc(-n2sc3ccccc3c2=O)c1	86*	42	16	10	37*	73	93*	115*
CCCCCn1c(=NC(=O)c2ccco2)c(C(=O)OCC)cc2c(=O)n3ccccc3nc21	-56	11	-4	-19	56*!	20	18	25*
COc1cc(C)c2sc3ccccc3c(=O)c2c1NCCN(C)C	-29	100*	-34	·	32*	-19	27*	8
CC(C)N=C(NC#N)SCc1ccccc1F	-6	0	-4	-1	5	10	·	·
